Assay outcomes deposited in PubChem BioAssay by several laboratories.
In the library only some 4.1% were active in any assay of this set; here they are far more common.
Mdm2-MdmX inh – human Mdm2/MdmX binding inhibition | inhibition, % at 8 µM | SaOS-2 split-luciferase Mdm2/MdmX complementation, luminescence | actives 3% (n = 330,000) | O15151+Q00987;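 active = inhibition of at least 50% at 8 µM in the primary screen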
Target sequence (O15151 whole entry, looked up): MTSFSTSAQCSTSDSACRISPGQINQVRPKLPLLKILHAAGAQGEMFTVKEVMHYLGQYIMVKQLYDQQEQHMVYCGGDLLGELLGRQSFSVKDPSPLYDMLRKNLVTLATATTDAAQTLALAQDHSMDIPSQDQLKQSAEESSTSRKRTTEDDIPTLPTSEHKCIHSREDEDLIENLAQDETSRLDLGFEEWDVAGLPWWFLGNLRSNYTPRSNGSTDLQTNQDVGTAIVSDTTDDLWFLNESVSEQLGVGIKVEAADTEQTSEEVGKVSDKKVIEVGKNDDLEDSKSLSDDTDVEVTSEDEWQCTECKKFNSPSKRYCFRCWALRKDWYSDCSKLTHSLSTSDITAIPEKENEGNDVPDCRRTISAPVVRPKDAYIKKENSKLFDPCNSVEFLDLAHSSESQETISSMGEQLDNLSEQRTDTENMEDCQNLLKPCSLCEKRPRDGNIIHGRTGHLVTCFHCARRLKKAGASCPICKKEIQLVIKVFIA
Target sequence (Q00987 whole entry, looked up): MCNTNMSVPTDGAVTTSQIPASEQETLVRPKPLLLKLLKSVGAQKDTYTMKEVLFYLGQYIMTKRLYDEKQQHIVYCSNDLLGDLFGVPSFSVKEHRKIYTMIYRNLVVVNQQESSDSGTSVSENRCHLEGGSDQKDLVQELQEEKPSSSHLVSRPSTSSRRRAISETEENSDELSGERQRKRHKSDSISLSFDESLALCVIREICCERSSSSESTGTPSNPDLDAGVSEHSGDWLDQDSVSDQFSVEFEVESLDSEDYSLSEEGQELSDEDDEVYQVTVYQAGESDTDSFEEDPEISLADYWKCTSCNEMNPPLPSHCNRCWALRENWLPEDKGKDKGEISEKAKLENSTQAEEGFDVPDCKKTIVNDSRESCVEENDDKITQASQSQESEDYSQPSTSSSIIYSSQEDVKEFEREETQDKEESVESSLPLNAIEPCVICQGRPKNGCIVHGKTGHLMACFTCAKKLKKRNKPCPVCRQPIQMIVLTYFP
Gli-Sufu block – blocks Gli-Sufu signaling in a luciferase reporter | inhibition, % at 5 µM | actives 0.74% (n = 340,000) | Sufu-KO-LIGHT fibroblasts, Gli luciferase reporter luminescence | AID 588413;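 active = inhibition above about 55%, limit read from the data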;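 note: 0% = DMSO-treated cells and 100% = wells with medium but no cells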
KLF5 inhibitor – kruppel-like factor 5 inhibition; DLD-1 KLF5 promoter-luciferase reporter, luminescence; inhibition, % at 5 µM; actives 0.23% (n = 290,000); AID 1700;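 active = inhibition above a per-plate limit of that plate's mean compound inhibition plus 3 SD, cut at about 60% in these data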;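 note: 0% = DMSO wells and 100% = LY294002 at 200 µM; higher means less KLF5 promoter-driven luciferase light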
Jurkat NFkB inh – inhibitors of the PMA/ionomycin-induced NF-kB reporter in Jurkat cells; PMA/ionomycin-induced NF-kB luciferase reporter, luminescence; inhibition, % at 4 µM; actives 0.53% (n = 330,000); AID 435003; in the data active = inhibition above about 50%
aSyn UTR inh – MLPCN primary screen, SNCA 5' untranslated region; alpha-synuclein 5'UTR reporter, inhibitor activity; inhibition, % (tested at 7.5 µM); actives 0.82% (n = 300,000); in the data active = inhibition above about 60%; inconclusive = no clear call, values can overlap the other calls;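 note: H4 neuroglioblastoma cells stably carrying SNCA 5'UTR luciferase fusion; 0% = DMSO wells and 100% = positive control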
697 NFkB inh – inhibitors of the PMA/ionomycin-induced NF-kB reporter in 697 B cells | 697 B-cell NF-kB luciferase reporter, 16 h | inhibition, % at 4 µM | actives 0.33% (n = 330,000); in the data active = inhibition above about 35%
697 NFkB conf – inhibitors of the PMA/ionomycin-induced NF-kB reporter in 697 B cells, retest | shares compounds with 697 NFkB inh | 697 B-cell NF-kB luciferase, 16 h | inhibition, % at 4 µM | actives 35% (n = 2,000) | AID 449746; in the data active = inhibition mostly above about 28%, no sharp cut-off; inactive = mostly below about 22%
Numbers without * were called inactive; i = inactive; ? = inconclusive; · = no result shown.

SMILES	Mdm2-MdmX inh	Gli-Sufu block	KLF5 inhibitor	Jurkat NFkB inh	aSyn UTR inh	697 NFkB inh	697 NFkB conf
O=C(O)c1cccc(N/N=C/c2sc(N3CCOCC3)nc2-c2ccccc2)c1	-9	-85	-56	7	-57	-41	·
Cc1ccccc1-c1nc2sc3c(c2c(=O)n1N)CCCC3	27	34	-78	-100	-52	-276	-229
CCc1ccc(-c2nc(CSCC(=O)NC3CC3)c(C)o2)cc1	0	80*	42	-8	71*	97*	93*
COC(=O)C(CC(=O)c1ccc(Br)cc1)n1nc(C)cc1C (stereo not given)	2	-1	18	-13	1	-18	·
COc1ccc(C(=O)Nc2ccccc2C(=O)NCc2ccco2)cc1OC	19	-9	14	13	27	37*	31*
Cc1ccc(-c2nn3c(C)nnc3c3ccccc23)cc1S(=O)(=O)NCCN1CCOCC1	24	16	-25	-6	12	53*	30*
O=C(Nc1nc2c(F)cc(F)cc2s1)c1ccccn1	25	-66	-109	-32	73*	i	-318
CN1CCN(c2nc(-c3ccco3)cc(C(F)(F)F)n2)CC1	-5	4	-2	8	-1	-9	·
CCOC(=O)c1c(NC(=O)CSc2nnc(-c3c[nH]c4ccccc34)n2CCOC)sc2c1CCCC2	43	10	12	12	24	-2	·
CCCCCCCC(=O)N/N=C/c1ccc([N+](=O)[O-])o1	6	-6	-12	-9	-18	16	·
CCOC(=O)CSc1nc2ccc(C)cc2cc1C#N	-157	-4	-173	-147	-172	-110	·
CN(C(=O)c1cccc(S(=O)(=O)N2CCCC2)c1)C1CCCCC1	-20	8	·	-5	·	-5	·
CCC(=O)Nc1ccc(-c2ccc(NC(=O)CC)c(OC)c2)cc1OC	7	-11	8	-8	9	10	·
COc1cccc(Cn2nnc(C(=O)Nc3cc(Cl)ccc3OC)c2N)c1	16	10	5	15	46	41*	38*
c1ccc2sc(Nc3nc4cc5c(cc4s3)OCO5)nc2c1	-57	-80	-216	-148	-264	-290	-324
Cc1nnc(N2CCOCC2)c2nn(-c3ccccc3)c(C)c12	10	5	-23	22	5	-3	·
COc1cc(-c2cc(=O)c3c(C)cc(O)cc3o2)cc(OC)c1OC	·	24	·	·	·	·	·
CC(C)(C)NC(=O)N1CCCC(C(=O)c2cccc(Cl)c2)C1 (stereo not given)	-7	0	-17	5	17	-22	·
[O-][n+]1c2ccccc2c2n1CCN1CCOC21c1ccc(Cl)cc1 (stereo not given)	9	-29	·	-40	·	-91	·
Cc1nc2ccc(NS(=O)(=O)c3ccc(Br)cc3)cc2s1	10	-8	·	2	·	-1	·
COc1ccc([N+](=O)[O-])cc1NC(=O)COC(=O)c1ccccc1O	23	2	9	3	-15	19	·
COc1ccc(N(CC(=O)NCc2cccnc2)S(=O)(=O)c2ccccc2)c(OC)c1	23	11	·	-12	10	5	·
Cc1cc(NC(=O)c2cccc(COc3ccc(Br)cc3)c2)no1	-50	-139	-125	-21	-4	56*	12
CN(C)S(=O)(=O)c1ccc(NC(=O)CCCNC(=O)c2ccc(Cl)cc2)cc1	-15	-6	-27	15	26	0	·
COc1ccc(-c2csc(NC(=S)NC(=O)/C=C/c3ccc(C(C)C)cc3)n2)cc1OC	44	10	19	-5	12	6	·
CCC(=O)Nc1nc2ccccc2n1Cc1ccccc1	27	-5	0	-10	19	9	·
CC(C)CCN1CCN(Cc2ccon2)CC1CCO (stereo not given)	4	21	-15	7	6	13	·
Cc1ccc(C(=O)N/C(=C\c2cn(C)c3ccccc23)C(=O)NCCCN2CCOCC2)cc1	10	18	-7	1	9	-8	·
N#Cc1ccccc1S(=O)(=O)N1CCN(C(=O)C2CC(=O)N(c3ccc4c(c3)OCCO4)C2)CC1 (stereo not given)	36	-4	·	-2	·	3	·
CC1CCN(c2ccc(C(=O)OCC(=O)NCCN3C(=O)CSC3=O)cc2[N+](=O)[O-])CC1	-3	-8	-20	2	13	38*	12
